# Data: ChEMBL document CHEMBL1961873, “Compounds: GSK PKIS; Assays: Nanosyn kinase panel” (2012)
# Experiments:
# [1] = target: CDK3/Cyclin E (Homo sapiens) (UniProt P24864+Q00526); details: at 1 µM;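 note: each figure is a mean percent inhibition of the CDK3/cyclin E complex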
# [2] = target: Cyclin-dependent kinase 4 (Homo sapiens) (UniProt P11802); details: at 0.1 µM
# [3] = target: Cyclin-dependent kinase 4 (Homo sapiens) (UniProt P11802); details: at 1 µM
# [4] = target: Cyclin-dependent kinase 5 (Homo sapiens) (UniProt Q00535); details: at 0.1 µM
# [5] = target: Cyclin-dependent kinase 5 (Homo sapiens) (UniProt Q00535); details: at 1 µM
# [6] = target: Cyclin-dependent kinase 6 (Homo sapiens) (UniProt Q00534); details: at 0.1 µM
# [7] = target: Cyclin-dependent kinase 6 (Homo sapiens) (UniProt Q00534); details: at 1 µM
# [8] = target: Dual specificity protein kinase CLK2 (Homo sapiens) (UniProt P49760); details: at 0.1 µM
# [9] = target: Dual specificity protein kinase CLK2 (Homo sapiens) (UniProt P49760); details: at 1 µM
# [10] = target: Dual specificity protein kinase CLK3 (Homo sapiens) (UniProt P49761); details: at 0.1 µM
# Dual specificity protein kinase CLK3 (Homo sapiens), sequence (P49761 whole entry, looked up): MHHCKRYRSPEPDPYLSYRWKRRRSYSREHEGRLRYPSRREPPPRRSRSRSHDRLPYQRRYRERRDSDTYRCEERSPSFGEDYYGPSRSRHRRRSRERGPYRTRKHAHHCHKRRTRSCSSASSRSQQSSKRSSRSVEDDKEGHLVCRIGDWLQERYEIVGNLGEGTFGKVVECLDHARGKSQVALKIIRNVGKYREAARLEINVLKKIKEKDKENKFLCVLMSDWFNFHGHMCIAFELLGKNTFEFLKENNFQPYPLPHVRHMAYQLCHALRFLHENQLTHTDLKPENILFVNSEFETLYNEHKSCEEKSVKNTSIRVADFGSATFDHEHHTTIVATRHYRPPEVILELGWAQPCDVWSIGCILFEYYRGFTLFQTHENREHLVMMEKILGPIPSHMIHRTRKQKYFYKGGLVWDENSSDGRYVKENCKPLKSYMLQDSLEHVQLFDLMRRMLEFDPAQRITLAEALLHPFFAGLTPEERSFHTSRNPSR
# CDK3/Cyclin E (Homo sapiens), sequence (P24864 whole entry, looked up): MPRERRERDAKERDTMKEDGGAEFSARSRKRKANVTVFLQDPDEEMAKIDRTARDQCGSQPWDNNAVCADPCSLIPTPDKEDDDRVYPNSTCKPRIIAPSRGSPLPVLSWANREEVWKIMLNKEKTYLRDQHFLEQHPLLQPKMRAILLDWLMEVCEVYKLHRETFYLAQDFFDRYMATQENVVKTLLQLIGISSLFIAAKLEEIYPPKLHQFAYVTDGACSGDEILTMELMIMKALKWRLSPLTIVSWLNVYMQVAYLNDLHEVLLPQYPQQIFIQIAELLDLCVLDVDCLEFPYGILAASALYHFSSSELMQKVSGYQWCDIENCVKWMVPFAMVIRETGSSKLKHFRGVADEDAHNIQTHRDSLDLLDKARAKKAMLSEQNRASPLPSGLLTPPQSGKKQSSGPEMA
# CDK3/Cyclin E (Homo sapiens), sequence (Q00526 whole entry, looked up): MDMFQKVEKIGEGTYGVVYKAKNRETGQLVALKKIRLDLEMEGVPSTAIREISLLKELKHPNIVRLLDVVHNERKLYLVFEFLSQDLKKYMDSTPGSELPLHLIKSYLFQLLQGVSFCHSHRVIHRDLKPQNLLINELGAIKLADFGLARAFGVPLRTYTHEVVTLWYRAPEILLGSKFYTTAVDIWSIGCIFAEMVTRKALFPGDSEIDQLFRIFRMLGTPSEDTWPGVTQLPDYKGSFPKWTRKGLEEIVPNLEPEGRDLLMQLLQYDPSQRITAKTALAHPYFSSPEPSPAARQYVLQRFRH
# Cyclin-dependent kinase 5 (Homo sapiens), sequence (Q00535 whole entry, looked up): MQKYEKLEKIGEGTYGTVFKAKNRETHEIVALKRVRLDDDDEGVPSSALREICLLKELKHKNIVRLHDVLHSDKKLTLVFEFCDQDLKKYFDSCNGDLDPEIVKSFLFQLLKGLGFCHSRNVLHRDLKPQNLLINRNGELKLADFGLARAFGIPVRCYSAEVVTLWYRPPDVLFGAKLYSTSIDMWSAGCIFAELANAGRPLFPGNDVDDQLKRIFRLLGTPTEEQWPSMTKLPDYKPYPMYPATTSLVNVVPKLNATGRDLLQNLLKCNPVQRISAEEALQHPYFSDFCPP
# Cyclin-dependent kinase 6 (Homo sapiens), sequence (Q00534 whole entry): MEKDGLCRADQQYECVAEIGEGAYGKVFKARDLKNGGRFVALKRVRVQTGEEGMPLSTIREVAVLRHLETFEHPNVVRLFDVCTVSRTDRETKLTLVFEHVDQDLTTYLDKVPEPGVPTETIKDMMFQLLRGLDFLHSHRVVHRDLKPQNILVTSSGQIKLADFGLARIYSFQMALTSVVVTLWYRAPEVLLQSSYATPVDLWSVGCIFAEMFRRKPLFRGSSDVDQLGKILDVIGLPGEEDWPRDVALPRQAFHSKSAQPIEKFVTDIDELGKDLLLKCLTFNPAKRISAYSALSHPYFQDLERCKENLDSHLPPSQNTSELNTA
# Dual specificity protein kinase CLK2 (Homo sapiens), sequence (P49760 whole entry, looked up): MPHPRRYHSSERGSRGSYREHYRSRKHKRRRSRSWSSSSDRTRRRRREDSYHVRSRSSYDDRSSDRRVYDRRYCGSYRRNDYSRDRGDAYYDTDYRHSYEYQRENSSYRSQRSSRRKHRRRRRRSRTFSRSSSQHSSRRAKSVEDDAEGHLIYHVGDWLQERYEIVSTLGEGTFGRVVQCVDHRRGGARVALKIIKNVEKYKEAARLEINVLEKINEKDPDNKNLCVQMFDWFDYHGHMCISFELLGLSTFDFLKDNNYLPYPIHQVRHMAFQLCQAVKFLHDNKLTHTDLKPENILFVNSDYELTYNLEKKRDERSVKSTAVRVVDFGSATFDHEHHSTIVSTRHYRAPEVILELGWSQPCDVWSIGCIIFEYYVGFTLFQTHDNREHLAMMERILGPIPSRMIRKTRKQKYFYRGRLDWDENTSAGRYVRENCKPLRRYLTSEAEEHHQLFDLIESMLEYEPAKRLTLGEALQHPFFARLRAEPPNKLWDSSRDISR
# Cyclin-dependent kinase 4 (Homo sapiens), sequence (P11802 whole entry): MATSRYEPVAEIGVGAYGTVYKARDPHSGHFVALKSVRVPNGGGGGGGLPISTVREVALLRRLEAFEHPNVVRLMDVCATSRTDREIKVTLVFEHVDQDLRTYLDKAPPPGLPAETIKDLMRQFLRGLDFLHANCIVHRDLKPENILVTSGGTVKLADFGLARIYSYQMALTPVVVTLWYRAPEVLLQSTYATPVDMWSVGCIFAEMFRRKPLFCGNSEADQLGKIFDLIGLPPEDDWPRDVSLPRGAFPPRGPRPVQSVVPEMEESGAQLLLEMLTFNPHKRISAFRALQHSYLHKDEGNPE
Compound,inhibition [1] [%],inhibition [2] [%],inhibition [3] [%],inhibition [4] [%],inhibition [5] [%],inhibition [6] [%],inhibition [7] [%],inhibition [8] [%],inhibition [9] [%],inhibition [10] [%]
COc1ccc2cc(-c3c(-c4ccncc4)nc(-c4ccc([S+](C)[O-])cc4)n3C)ccc2c1 (centres undefined),-0.42,2.74,2.79,0.96,1.53,-3.35,-1.41,0.22,1.33,0.91
COc1ccc(-c2ccncc2)cc1C(N)=O,-1.43,3.41,3.66,0.56,1.7,-5.08,0.48,0.6,2.96,2.01
NC(=O)c1ccc(-c2nc(-c3ccccn3)c(-c3ccc4c(c3)OCO4)[nH]2)cc1,-1.06,1.33,1.94,0.55,0.87,1,-1.82,1.23,1.07,-1.49
COc1cc2ncn(-c3cc(OCc4ccccc4C(F)(F)F)c(C(N)=O)s3)c2cc1OC,-0.14,-1.16,1.16,-3.58,-1.09,-3.21,-1.7,1.94,6.82,-2.62
NS(=O)(=O)c1cccc(-c2ccc3c(NC(=O)C4CC4)n[nH]c3c2)c1,1.71,-1.17,1.45,0.87,1.78,-1.94,6.01,-0.55,-0.78,0.83
COc1cc2ncn(-c3cc(OCc4ccccc4Cl)c(C(N)=O)s3)c2cc1OC,-0.63,2.27,5.4,1.51,4.46,-4.1,0.43,1.87,3.23,1.33
COc1cc2c(cc1Nc1nc(N3CCc4ccccc43)c3cc[nH]c3n1)N(C(=O)CN(C)C)CC2,1.66,2.1,3.3,0.44,0.4,0.95,1.09,7.85,44.4,0.14
COC(=O)Nc1nc2cc(Oc3cccc(NC(=O)Nc4cc(C(F)(F)F)ccc4F)c3)ccc2[nH]1,-1.48,1.83,2.11,0.65,1.39,-5.71,1.18,-0.8,1.04,-0.93
CCCN1CCC(Oc2cc(Nc3nc(Nc4cccc(F)c4C(N)=O)c4cc[nH]c4n3)c(OC)cc2Cl)CC1,1.54,0.37,3.08,0.2,0.45,0.9,2.04,9.9,49.3,0.11
COc1cc2ncn(-c3cc(O[C@H](C)c4ccccc4Cl)c(C(N)=O)s3)c2cc1OC,5.51,2.41,3.26,0.86,1.47,-0.21,-0.74,3.38,5.22,2.12
Nc1ncnc2occ(-c3ccc(NC(=O)Nc4cc(C(F)(F)F)cc(C(F)(F)F)c4)cc3)c12,7.22,1.55,2.23,0.25,1.52,-0.28,3.73,0.31,2.87,0.61
CN(C)c1cc2c(Nc3ccc4nc(Cc5ccccc5)[nH]c4c3)ncnc2cn1,-2.11,3.33,3.46,1.02,1.2,1.12,3.91,2.08,1.7,2.14
NC(=O)c1cccc(Nc2nccc(Nc3cccc4[nH]ncc34)n2)c1,23.7,-0.82,5.05,1.84,14.1,0.2,0.3,1.19,27.8,0.15
Cc1cccc(-c2n[nH]cc2-c2ccc3ncccc3n2)n1,-2.25,-0.55,2.39,-0.23,0.38,-3.86,0.55,-0.31,3.44,0.37
Cc1ccc(NC(=O)c2ccnc(N3CCCC3)c2)cc1-c1ccc(C(=O)NCC2CC2)cc1,-0.38,0.83,4.63,2.54,3.21,-7.97,-0.52,3.05,1.8,-1.85
NS(=O)(=O)c1ccc(N/N=C2\C(=O)Nc3ccc(C(=O)NCCc4c[nH]cn4)cc32)cc1,81.3,14.4,56.4,48.3,84.4,14.9,55.9,46.5,91.9,4.48
CCc1cccc(NC(=O)Nc2ccc(Oc3ccc4nc(NC(=O)OC)[nH]c4c3)cc2)c1,-1.16,0.97,1.5,-0.16,-0.09,7.42,1.51,0.09,1.38,0.3

Compound,inhibition [1] [%],inhibition [2] [%],inhibition [3] [%],inhibition [4] [%],inhibition [5] [%],inhibition [6] [%],inhibition [7] [%],inhibition [8] [%],inhibition [9] [%],inhibition [10] [%]
Cc1nnc(-c2ccc(C)c(-c3ccc(C(=O)Nc4cccc(C#N)c4)cc3)c2)o1,-0.82,0.95,0.68,0.65,1.71,1.26,3.14,1.15,-0.94,0.91
Nc1nc(-c2ccccn2)c(-c2ccc3ncccc3n2)s1,0.5,3.41,4.48,1.28,2.86,6.73,7.75,-0.01,0.69,2.95
COc1cccc(-n2ncc3c(N/N=C/c4cccc(F)c4)ncnc32)c1,5.59,0.03,22.1,3.4,34.2,-5.64,17.1,2.25,1.15,-2.19
O=C1NC(=O)C(c2cccc(Cl)c2)=C1Nc1ccc(O)c(Cl)c1,6.94,2.23,13.9,1.36,7.25,-3.15,12.6,4.59,26.1,-0.5
CCn1c(-c2nonc2N)nc2ccncc21,-0.78,1.15,3.35,0.45,1.71,,-1.56,3.93,3.92,-0.93
COc1ccc(-c2coc3ncnc(N)c23)cc1,0.08,4.16,5.78,2.66,3.84,,3.88,3.15,3.42,1.07
CS(=O)(=O)CCNCc1ccc(-c2ccc3ncnc(Nc4ccc(OCc5cccc(F)c5)c(C(F)(F)F)c4)c3c2)o1,-2.95,2.52,2.44,0.38,0.07,,-2.6,0.58,0.13,1.49
COc1ccc(COc2ccc(Cc3cnc(N)nc3N)cc2OC)cc1,1.92,1.7,3.6,2.15,2.03,1.93,3.33,2.03,1.66,-0.25
CS(=O)(=O)Nc1ccc(N/C=C2\C(=O)Nc3ccccc32)cc1,17.4,1.6,15,6.34,39.8,12.9,59.4,-0.68,3.62,0.94
CS(=O)(=O)CCN(CC#N)Cc1ccc(-c2ccc3ncnc(Nc4ccc(OCc5cccc(F)c5)c(Cl)c4)c3c2)o1,-2.66,-2.96,-1.43,-3.58,-2.47,-5.97,-4.69,1.05,0.64,-3.63
CCn1c(-c2nonc2N)nc2c(C#CC(C)(C)O)nc(OC[C@@H](N)c3ccccc3)cc21,0.99,-0.22,0.8,0.35,0.49,-0.27,-0.99,0.81,2.4,-0.31
N#Cc1c(NC(=O)c2cccc3ccccc23)sc2c1CCCC2,-0.77,3.82,6.92,1.3,5.67,,4.55,1.29,0.3,0.63
Cc1nn(C)c2cc(N(C)c3ccnc(Nc4cccc(S(N)(=O)=O)c4)n3)ccc12,-0.68,1.72,4.46,0.41,2.78,,-0.34,0.73,0.86,1.2
O=C1Nc2ccc(C(=O)c3ccco3)cc2C1=Cc1cc(Cl)c(O)c(Cl)c1,-0.28,3.32,7.07,1.97,6.39,3.35,7.37,64.6,95.7,22.3
CCCN1CCC=C(c2ccc(Nc3nc(Nc4ccccc4C(N)=O)c4cc[nH]c4n3)c(C)c2)C1,4.3,4.35,10.9,1.88,9.85,0.69,5.64,38.2,88.9,-0.17
CC(=O)Nc1cccc(C#Cc2cncnc2Nc2ccc(OCc3cccc(F)c3)c(Cl)c2)n1,-0.89,-1.95,-1.42,0.24,1.19,-1.85,,0.62,0.84,-0.78
CCn1c(-c2nonc2N)nc2c(C#CC(C)(C)O)nc(CN3CCCC3)cc21,-0.95,1.6,2.5,1.06,2.14,-8.94,0.66,-0.92,1.46,-1.6
